SKN-1 block = blocks SKN-1 activity in C. elegans; C. elegans VP596 Pgst-4::GFP/RFP ratio, acrylamide-induced, 24 h; inhibition, % at 21.8 µM; actives 0.49% (n = 360,000);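 active = interference check ratio from 0.5 to 1.5 plus GFP to RFP signal ratio inhibition reaching or exceeding a fixed threshold, cut at about 30% in these data, passing the limit was not always enough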
F508del corr = correctors of CFTR F508del function in bronchial epithelial cells; CFBE cells, YFP halide quenching; stimulated with forskolin plus potentiator P3; % fluorescence drop versus neutral controls; activity (quench increase), % at 7.58 µM; actives 0.36% (n = 350,000); AID 720511;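 active = mean added fluorescence quench of at least 8% versus neutral control, with both replicates also reaching 8%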;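 note: cells transiently co-express mutant CFTR-F508del with the halide-sensitive YFP; corrector assay measuring rescue of mutant channel to the surface after 24 h compound exposure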
CendR NRP1 mod = modulators of CendR peptide binding to human neuropilin-1; FAM-RPARPAR peptide binding to NRP-1, fluorescence polarization; inhibition, % at 25 µM; actives 0.85% (n = 360,000); AID 602438;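 active = inhibition or corrected inhibition above about 18%, plus a signal ratio from 0.5 to 1.5, limit read from the data, passing the limit was not always enough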
MPTP block = inhibitors of mitochondrial permeability transition pore | isolated mouse mitochondria, Ca2+ swelling absorbance, 30 min | inhibition, % at 10 µM | actives 1.4% (n = 360,000) | AID 602449;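 active = inhibition of 50% or more, scaled per plate between neutral and stimulator controls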;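 note: 0% = DMSO wells given calcium and 100% = 1 mM EGTA wells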
ATG4B inhibitor = ATG4B (human) cysteine protease inhibition; actives 0.51% (n = 340,000); AID 504462; ATG4B cleavage of LC3-PLA2, NBD-HPC fluorescence, 1 h; Q9Y4P1; inhibition, % at 8.33 µM; in the data active = inhibition above about 40%
Target sequence (Q9Y4P1 whole entry, looked up): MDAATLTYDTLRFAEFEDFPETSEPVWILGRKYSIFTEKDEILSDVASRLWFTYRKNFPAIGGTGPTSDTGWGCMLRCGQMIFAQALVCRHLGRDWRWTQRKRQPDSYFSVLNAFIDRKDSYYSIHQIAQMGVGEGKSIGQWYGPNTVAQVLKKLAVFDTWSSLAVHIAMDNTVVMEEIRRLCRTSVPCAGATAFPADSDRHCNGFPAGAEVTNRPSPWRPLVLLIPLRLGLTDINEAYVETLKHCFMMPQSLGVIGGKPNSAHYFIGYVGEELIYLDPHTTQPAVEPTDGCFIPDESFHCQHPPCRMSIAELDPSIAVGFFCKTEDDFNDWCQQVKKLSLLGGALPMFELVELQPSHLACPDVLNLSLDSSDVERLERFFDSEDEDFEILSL
An asterisk follows results filed as active; · = no result given. In the library only some 2.7% were active in any assay of this set; here they are far more common.

SMILES	SKN-1 block	F508del corr	CendR NRP1 mod	MPTP block	ATG4B inhibitor
CCCCOc1ccc(S(=O)(=O)N2CCN(C)CC2)cc1	-5.7	-2.0	26.1*	-0.1	1.2
COc1ccccc1-n1c(C)cc(/C=C2/C(=N)N3C(=NC2=O)SN=C3S(C)(=O)=O)c1C	4.0	-0.9	-14.7	20.2	19.6
Cc1nc2ccc([N+](=O)[O-])cc2s1	-12.2	1.2	14.7	-2.8	-3.4
O=S1(=O)CCOC[C@H](Cc2ccccc2)N1Cc1cccc(F)c1	0.6	-0.2	35.0*	0.3	-7.5
NNC(=O)c1[nH]c2ccc(Cl)cc2c1-c1ccccc1	-4.4	16.8*	-4.1	0.9	-5.2
CCCCn1cnc2c(c(CC#N)nn2-c2ccccc2)c1=N	-4.9	9.4*	13.0	-0.7	-11.1
COC/C=C/C1=CC2=CC(=O)C(C)(OC(=O)c3cnc4ccccc4n3)C(=O)C2=CN1CCN1CCOCC1 (stereo not drawn)	14.5	-0.4	7.7	1.6	-13.2
C=CCN1c2ccccc2[C@]23C[C@@H](C(=O)OC)N(C(=O)c4cccs4)C2=NC(C(=O)OC)=C(C(=O)OC)[C@H]13	-19.0	8.0*	-21.9	1.9	18.4
Clc1ccc(-c2cn3c(n2)-c2ccccc2C3)cc1Cl	40.1*	·	-8.1	2.4	6.0
CC(=O)NS(=O)(=O)c1ccc(NC(=O)C(C)NS(=O)(=O)/C=C/c2ccccc2)cc1 (stereo not drawn)	14.2	2.6	19.8*	-0.5	2.6
OCC1CCCN(C(=S)Nc2ccc(Nc3ccccc3)cc2)C1 (stereo not drawn)	2.7	1.7	33.0*	-1.0	-4.8
COCC(=O)N1CC2(C1)[C@H](c1ccc(C3=CCCC3)cc1)[C@H](CO)N2C(=O)COC	·	-1.6	·	·	·
N#Cc1c2ccc(O)cc2n2ccccc12	5.2	-4.4	31.3*	1.8	2.6
Brc1ccc(-c2nc(-c3ccccn3)no2)o1	44.1*	·	5.7	-0.3	3.0
Cc1noc(C)c1NC(=O)Nc1ccc2c(c1)CC(=O)N([C@H](C)CO)C[C@H](C)[C@@H](CN(C)Cc1ccc(C(=O)O)cc1)O2	·	-4.7	·	·	·
O=[N+]([O-])c1ccc(CN2CCCCCC2)cc1	11.2	2.1	5.0	0.2	6.3
COC(=O)c1[nH]c(C)c(/C(O)=C2\C(=O)C(=O)N(CCCN3CCOCC3)C2c2ccccn2)c1C (stereo not drawn)	38.4*	·	0.5	0.4	-9.8
CCC1(CC)NC(=O)N(CC(=O)OCC(=O)Nc2cc(OC)ccc2OC)C1=O	1.7	1.6	24.2*	0.2	-2.2
COC1=CC(=O)OC(c2ccc(C(F)(F)F)cc2)C1 (stereo not drawn)	1.6	0.8	25.6*	-1.1	·
CS(=O)(=O)Nc1ccc2c(c1)[C@H]1C[C@@H](CC(=O)NCc3ccccn3)O[C@H](CO)[C@H]1O2	·	-1.5	·	·	·
Cc1ccc(N(C)S(=O)(=O)c2ccc(-c3cnc(C4CC4)o3)cc2)cc1	5.5	8.3*	3.8	-1.1	0.6
CC1(C(=O)NCCN2CCOCC2)C=CC2(CCCCC2)N1C(=O)c1ccccc1 (stereo not drawn)	26.5	0.2	19.7*	0.2	7.7
CNC[C@@H]1Oc2ccc(N(C)C)cc2C(=O)N([C@@H](C)CO)C[C@@H]1C	·	-3.6	·	·	·
Cn1nc(CC#N)c2c(=N)n(N)cnc21	12.1	1.9	5.3	-0.8	-8.7
CC(=O)Nc1ccc(SC[C@H](Cc2ccccc2)N2CC[C@@H](C(C)(C)C)CCC2=O)cc1	22.6	-2.6	27.9*	-0.7	-4.5
SMILES	SKN-1 block	F508del corr	CendR NRP1 mod	MPTP block	ATG4B inhibitor
Cc1ccc(CNC(=O)c2oc3ccc(S(=O)(=O)N4CCOCC4)cc3c2C)cc1	5.7	·	13.3	0.2	-4.9
Cc1ccc(NC(=O)C(=O)c2ccc(C)cc2)cc1	37.1*	-0.6	9.4	-1.3	9.1
Cn1c(-c2ccc(Br)o2)nc2ccccc21	13.9	·	-1.8	17.2	-10.6
Clc1ccc(-c2cc(CSc3cccc(Cl)c3)on2)cc1	60.2*	·	4.5	3.9	4.7
CCOC(=O)Cn1nnnc1CN(Cc1cccs1)Cc1cc2cc(C)cc(C)c2[nH]c1=O	5.5	·	-14.8	0.2	-26.2
Clc1ccc(SCc2cc(-c3ccccc3)on2)cc1	49.5*	·	4.8	1.6	0.8
C[C@@H]1CN([C@@H](C)CO)C(=O)c2cc(C#CC3(O)CCCC3)cnc2O[C@@H]1CN(C)C	·	-1.7	·	·	·
Cc1noc(C)c1NC(=O)Nc1cccc2c1O[C@@H](CN(C)Cc1ccc(C(=O)Nc3ccccc3N)cc1)[C@H](C)CN([C@@H](C)CO)C2=O	·	-0.7	·	·	·

Screens from PubChem BioAssay.
